Records with an inconclusive call do not appear. A number with no mark means an inactive call. The call rests on the fitted dose curve; in most records, active means well fitted inhibition curve with a large enough effect; inconclusive means small, poorly fitted or top-dose-only effect; inactive means no such curve, though single readings can be large or run the other way.

In this assay the target is Retinaldehyde dehydrogenase 3 (Homo sapiens) (UniProt P47895). The assay can be described thus: qHTS for Inhibitors of the Aldehyde Dehydrogenase Family (ALDH1A3) Primary screen (AID 2061315).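 Further: plate controls were DMSO vehicle for no effect and reference inhibitor for full effect.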 The conditions noted are these: ALDH inhibition qHTS; series mostly up to 56 µM; activity change, negative = inhibition: at the top concentration. In general terms: Quantitative high-throughput screening tests each substance at several concentrations.
As to `COc1cc(O)cc(/C=C/c2cccc(O)c2)c1`, the “activity change, negative = inhibition” value is -28.1%.
As for `NC1CCC(Nc2cc(-c3cccc(NCc4cccc(F)c4)n3)c(Cl)cn2)CC1` (stereo unspecified), the “activity change, negative = inhibition” value was 17.7%.
As for `COc1ccccc1NC(=O)OCC1CCN(C(=O)OC(C)(C)C)CC1`, the “activity change, negative = inhibition” value is -4.83%.
For the compound `Cc1c(O)cc2c(c1O)COC1(O)CCCOC21` (stereo unspecified), the “activity change, negative = inhibition” value was -14.7%.
Turning to `CC1CCN(C(=O)CC#N)CC1N(C)c1ncnc2[nH]ccc12` (stereo unspecified), the “activity change, negative = inhibition” value was 4.33%.
Take `CC1=C2C(=O)C=C(CO)C2[C@H]2OC(=O)[C@H](C)[C@@H]2[C@@H](OC(=O)Cc2ccc(O)cc2)C1` (stereo partly specified): the “activity change, negative = inhibition” value was -2.6% [at 28 µM].
As for `CC(=O)O[C@@H]1CC2C(C)(C)C(=O)C=C[C@]2(C)C2CC[C@]3(C)C(=CC(=O)[C@@H]3c3ccoc3)[C@@]21C` (stereo partly specified), the “activity change, negative = inhibition” value is 5.02% [at 28 µM].
As to `CC1=CC(=O)CC(C)(C)[C@@]1(O)/C=C/C(C)O[C@@H]1O[C@H](CO)[C@@H](O)[C@H](O)[C@H]1O` (stereo partly specified), the “activity change, negative = inhibition” value is -6.64% [at 28 µM].
Take `C/C=C(/C)C(=O)OC1C=C2C3C(C)C(C)C(OC(=O)C(C)C(C)O)CC3(C)CCC2(C)C2(C)CC(OC(C)=O)C3C(C)(C)C(O)C(=O)CC3(C)C12` (stereo unspecified): the “activity change, negative = inhibition” value was 16.4% [at 16.9 µM].
As for `Nc1nc2c(nc(Br)n2[C@@H]2O[C@@H]3COP(=O)(O)O[C@H]3[C@H]2O)c(=O)[nH]1`, the “activity change, negative = inhibition” value was -7.13%.
On to `C[C@@H]1O[C@@H](O[C@H]2[C@H](O)[C@@H](O[C@@H]3O[C@H](CO)[C@@H](O)[C@H](O[C@@H]4O[C@H](CO)[C@@H](O)[C@H](O)[C@H]4O)[C@H]3O)[C@H](O[C@H]3CC[C@@]4(C)C(=CC[C@@H]5C4CC[C@@]4(C)C5C[C@@H]5OC6(CC[C@@](C)(CO[C@@H]7O[C@H](CO)[C@@H](O)[C@H](O)[C@H]7O)O6)[C@@H](C)[C@@H]54)C3)O[C@@H]2CO)[C@H](O)[C@H](O)[C@H]1OC1OC(CO)C(O)C(O)C1O` (stereo partly specified), for which the activity change, negative = inhibition was -22.4% [at 11.2 µM].
